# Source: PubChem (Johns Hopkins Ion Channel Center)
# Shown are actives, neighbours in structure and some others; about 1.6% of the full set was active somewhere.
# KCNQ2 enhance: KCNQ2 (rat) channel potentiation; O88943; CHO-K1 KCNQ2, FluxOR thallium flux fluorescence; stronger effect = higher value; B-score at 10 µM; actives 0.54% (n = 310,000);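 active = fluorescence ratio B-score at least 3 SD of library B-scores, with initial fluorescence B-score within 3 of them, cut at about 5.3 in these data; same plate scores as AID 2156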;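 note: B-score of peak minus minimum over baseline fluorescence ratio after K+ and Tl+ stimulus; positive B-score means potentiation of KCNQ2 with more thallium influx and brighter signal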
# KCNQ2 block: KCNQ2 (rat) channel inhibition; O88943; CHO-K1 KCNQ2, FluxOR thallium flux, 20 min; stronger effect = lower value; B-score at 10 µM; actives 1.1% (n = 310,000); AID 2156;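 active = fluorescence ratio B-score at most minus 3 library SDs, with starting brightness B-score within 2 library SDs, cut at about -5.5 in these data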
# Kir21 conf inh: confirmation of mouse Kir2.1 potassium channel inhibitors | actives 41% (n = 2,300) | Kir2.1-expressing cells, FluxOR thallium flux fluorescence; stronger effect = lower value | Tl flux remaining, % of negative control (stronger effect = lower value), % at 10 µM | shares compounds with KCNQ2 enhance;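 active = Primary-screen hit whose thallium flux fell at least 3 control SD below untreated wells in both duplicates, with normal baseline fluorescence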;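 note: 0% = blank wells without stimulus and 100% = stimulated no-compound controls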
# HEK293 ctr: counter-screen for Kir2.1 inhibitors: effect in parental HEK293 cells; shares compounds with KCNQ2 enhance; FluxOR thallium flux fluorescence; 0% = unstimulated blank wells; FluxOR signal as % of negative control (100 = no effect), % at 10 µM; actives 19% (n = 2,300); AID 2105;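 active = dye signal at least 3 control SD above or below untreated wells in both duplicates, raw fluorescence within 3, either direction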;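 note: percent is based on the flux ratio of peak minus minimum fluorescence over baseline F0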
# CHO-K1 ctr: alters thallium flux in parental CHO-K1 cells, KCNQ2 counter-screen; FluxOR thallium flux fluorescence; zero = vehicle mean+3SD, 100% = vehicle-minus-blank window; shares compounds with KCNQ2 enhance; actives 43% (n = 1,200); activity increase over 3SD of controls, % at 10 µM;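 active = signal rise of at least 3 SD above the untreated control mean, in both duplicate wells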;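 note: counter screen of KCNQ2 potentiator hits so any rise reflects channel-independent effects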
# KCNQ1 sel pot: tests whether KCNQ2 potentiators also act on human KCNQ1; shares compounds with KCNQ2 enhance; CHO KCNQ1 stable, FluxOR thallium flux fluorescence; beyond 3SD, as % of vehicle-control signal; activation over 3SD threshold, % at 10 µM; actives 28% (n = 1,200); AID 2283;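 active = fluorescence ratio rise of at least 3 SD of vehicle wells above their mean, in both replicate wells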;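 note: 0% = vehicle mean plus 3 SD and 100% = vehicle minus unstimulated blank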
# KCNQ2 pot conf: confirmation of rat KCNQ2 potassium channel potentiators; potentiation, less the hit threshold, % at 10 µM; CHO-KCNQ2 cells, FluxOR thallium flux fluorescence; actives 68% (n = 1,200); shares compounds with KCNQ2 enhance; AID 2287;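 active = fluorescence ratio rising 3 SD or more over the vehicle control mean in both replicates, plus primary screen hit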;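 note: peak minus minimum thallium fluorescence divided by baseline after K/Tl stimulus; 0% = vehicle mean plus 3 SD and 100% = vehicle minus unstimulated blank difference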
# Kir2-1 sel: tests whether KCNQ2 potentiators also affect mouse Kir2.1; shares compounds with KCNQ2 enhance; activity over 3SD threshold, % at 10 µM; actives 2% (n = 1,200); HEK293 Kir2.1, FluxOR thallium flux fluorescence;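 active = fluorescence ratio rise of at least 3 SD above the vehicle-control mean, seen in both replicates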;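 note: 0% = vehicle mean plus 3 SD and 100% = vehicle minus no-stimulus blank window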
# KCNQ2 W236L MoA: KCNQ2 potentiators acting on retigabine-insensitive rat KCNQ2 W236L mutant | shares compounds with KCNQ2 enhance | CHO KCNQ2-W236L, automated patch clamp current | current increase over 3SD of negative controls (%), stronger effect = higher value, % at 25 µM | actives 10% (n = 940) | AID 2558;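 active = current increase at least 3 SD of the untreated controls above them in both duplicate recordings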
# The depositor's hits bear a star; i = inactive; . = no result shown.
SMILES,KCNQ2 enhance,KCNQ2 block,Kir21 conf inh,HEK293 ctr,others
CCOC(=O)CCc1c(C)nc(-n2[nH]c(C)c(CCO)c2=O)[nH]c1=O,.,i,.,.,
COc1ccc(NC(=S)N(CCCN2CCOCC2)Cc2ccco2)cc1,.,i,.,.,
COc1ccc(C[C@H]2CN3C(=NC[C@H]3Cc3ccccc3)N2CCNC(=O)CCC2CCCCC2)cc1,.,i,47%*,i,
Cc1ccc(C(C)NC(=O)C2CCCC2)cc1C (stereo not given),17*,i,i,i,CHO-K1 ctr=-1;KCNQ1 sel pot=-68;KCNQ2 pot conf=55*;Kir2-1 sel=-36;KCNQ2 W236L MoA=i
CCOc1ccc(NC(=S)N2CCN(S(=O)(=O)c3ccccc3)CC2)cc1,.,i,.,.,
Cc1ccc(S(=O)(=O)N2CCCC2C(=O)Nc2nc3ccccc3s2)cc1 (stereo not given),.,i,.,.,
Cc1ccc(C(=O)NCc2nnc(SCC(=O)NC(C)c3ccccc3)n2C)cc1 (stereo not given),1.2,i,.,.,
Cn1c(=O)oc2cc(S(=O)(=O)Nc3ccc(F)cc3)ccc21,.,i,.,.,
S=C(NCc1ccco1)N1CCN(c2ccccn2)CC1,.,i,.,.,
COc1ccc(CNC(=O)CSc2nc3ccc(C)cc3[nH]2)cc1OC,.,i,.,.,
CC(=O)Nc1sc2c(c1C(c1ccccc1Cl)N1CCN(CCO)CC1)CCCC2 (stereo not given),5.3*,i,.,.,CHO-K1 ctr=-36;KCNQ1 sel pot=-18;KCNQ2 pot conf=38*;Kir2-1 sel=-62;KCNQ2 W236L MoA=i
S=c1[nH]c(-c2ccccc2)cs1,11*,i,i,147%*,CHO-K1 ctr=9.5*;KCNQ1 sel pot=-15;KCNQ2 pot conf=66*;Kir2-1 sel=-39;KCNQ2 W236L MoA=i
CC(C)CC(NS(=O)(=O)OCC(Cl)(Cl)Cl)c1ccccc1 (stereo not given),.,i,.,.,
CCN(CC)c1ccc(NC(=O)C2CC3CCC2C3)cc1 (stereo not given),23*,i,i,i,CHO-K1 ctr=2.7*;KCNQ1 sel pot=-15;KCNQ2 pot conf=65*;Kir2-1 sel=-32;KCNQ2 W236L MoA=i
CCOc1cc(CNC2CCCC2)cc(Cl)c1OCc1ccccc1,.,i,34%*,134%*,
COc1ccc(C(=O)Nc2nc(CC(=O)NCCc3ccccc3)cs2)cc1,.,i,.,.,
O=C(COc1cc2oc(=O)cc(-c3ccccc3)c2cc1Cl)NC(Cc1c[nH]c2ccc(O)cc12)C(=O)O (stereo not given),0.66,i,.,.,
COc1cc(NC(=O)CCC(=O)c2cccs2)cc(OC)c1,.,i,.,.,
Nc1ccc(CCn2ccnc2)cc1,0.34,i,.,.,
CC(C)(C)NC(=O)CN1CCN(C(=O)CCl)CC1,0.05,i,.,.,
O=C(Nc1cccc(N=Cc2cc(Br)cc(Br)c2O)c1)c1ccco1,9.3*,i,i,i,CHO-K1 ctr=56*;KCNQ1 sel pot=49*;KCNQ2 pot conf=15*;Kir2-1 sel=-36;KCNQ2 W236L MoA=i
CCCN1C(=O)/C(=C/c2ccc(C)o2)SC1=Nc1ccc(OC)cc1,.,i,.,.,
CC(O)CNc1nc2ccccc2n1-c1ncnc2sc3c(c12)CCC3 (stereo not given),.,i,78%*,i,
CC(C)C(=O)NC(=S)N(Cc1ccccc1)Cc1ccccc1,.,i,.,.,
O=c1c2ccccc2nc(/C=C/c2ccccc2)n1CCCO,2.5,i,.,.,
CC1COC(C)(CC(=O)NN2C(=O)c3ccccc3C2=O)O1 (stereo not given),.,i,.,.,
Cc1ccc(NC(=O)N2C3CCCC2CC(NC(=O)C(C)(C)C)C3)cc1 (stereo not given),.,i,.,.,
Cc1nc(N2CCN(C)CC2)c2c(C)c(C(=O)Nc3ccc(C)c(F)c3)sc2n1,.,i,64%*,i,
CCOC(=O)c1nnn(-c2nonc2N)c1CSc1ccc(C)cc1,1.1,i,71%*,i,
